KDM5B inh – Primary screen for KDM5B Histone Demethylases FDH-coupled qHTS. Lysine-specific demethylase 5B (Homo sapiens), Q9UGL1. KDM5B demethylase, FDH-coupled NADH fluorescence (FDH is formaldehyde dehydrogenase). Potency, µM (titrated, usually from 57.7 µM), hits mostly inhibitors. 220,000 compounds, 2.6% hits; active = well fitted inhibition curve with a large enough effect; note: nearly all actives have a fitted effect of over 70% in size
Target sequence (Q9UGL1 whole entry, looked up): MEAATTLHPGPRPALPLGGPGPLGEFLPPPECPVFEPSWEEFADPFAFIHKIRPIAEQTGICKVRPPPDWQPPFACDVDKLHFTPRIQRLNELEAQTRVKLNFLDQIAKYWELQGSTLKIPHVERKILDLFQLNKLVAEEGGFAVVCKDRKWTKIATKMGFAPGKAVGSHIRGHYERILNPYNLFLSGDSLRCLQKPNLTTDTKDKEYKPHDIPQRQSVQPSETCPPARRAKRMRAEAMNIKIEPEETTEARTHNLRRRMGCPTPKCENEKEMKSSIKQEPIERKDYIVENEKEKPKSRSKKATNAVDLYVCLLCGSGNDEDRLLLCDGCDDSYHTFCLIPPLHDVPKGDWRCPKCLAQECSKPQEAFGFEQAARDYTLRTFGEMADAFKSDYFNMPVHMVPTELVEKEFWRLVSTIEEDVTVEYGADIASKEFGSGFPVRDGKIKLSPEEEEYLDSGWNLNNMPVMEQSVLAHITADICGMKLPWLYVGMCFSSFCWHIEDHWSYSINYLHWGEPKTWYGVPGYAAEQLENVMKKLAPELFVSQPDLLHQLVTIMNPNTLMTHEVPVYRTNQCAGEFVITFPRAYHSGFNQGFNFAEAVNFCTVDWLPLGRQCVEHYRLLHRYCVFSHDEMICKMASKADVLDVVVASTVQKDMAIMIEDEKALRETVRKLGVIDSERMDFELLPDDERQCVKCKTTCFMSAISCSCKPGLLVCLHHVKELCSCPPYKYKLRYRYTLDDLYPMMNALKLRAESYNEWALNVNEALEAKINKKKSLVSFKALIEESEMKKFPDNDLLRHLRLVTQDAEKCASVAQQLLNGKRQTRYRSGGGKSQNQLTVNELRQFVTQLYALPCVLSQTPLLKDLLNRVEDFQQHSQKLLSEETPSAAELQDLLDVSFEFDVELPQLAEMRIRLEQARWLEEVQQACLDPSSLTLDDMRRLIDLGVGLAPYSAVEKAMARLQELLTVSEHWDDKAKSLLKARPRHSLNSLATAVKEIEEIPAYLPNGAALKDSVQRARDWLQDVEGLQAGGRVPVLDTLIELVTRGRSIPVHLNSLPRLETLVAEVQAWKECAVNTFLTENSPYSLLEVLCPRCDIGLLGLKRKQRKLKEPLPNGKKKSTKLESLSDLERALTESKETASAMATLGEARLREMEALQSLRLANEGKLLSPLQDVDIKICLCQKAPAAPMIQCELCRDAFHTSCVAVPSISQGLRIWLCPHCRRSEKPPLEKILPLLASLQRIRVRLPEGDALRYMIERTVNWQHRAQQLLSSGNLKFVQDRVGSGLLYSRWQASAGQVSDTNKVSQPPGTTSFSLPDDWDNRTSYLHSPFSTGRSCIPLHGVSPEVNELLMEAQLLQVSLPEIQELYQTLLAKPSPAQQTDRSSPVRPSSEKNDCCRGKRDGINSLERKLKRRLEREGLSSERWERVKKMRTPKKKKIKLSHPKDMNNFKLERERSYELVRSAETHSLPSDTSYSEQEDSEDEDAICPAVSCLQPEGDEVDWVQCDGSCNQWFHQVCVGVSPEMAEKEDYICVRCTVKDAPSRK
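KDM5BΔAP (200 nM final) in 50 mM HEPES pH 7.5, 0.01% Tween-20 was preincubated 10 min at RT with compound over a concentration range. Substrate mix (H3K4me3 12.5 µM, α-KG 25 µM, Fe²⁺, ascorbate, NAD⁺, FDH) was added, and NADH fluorescence change over 30 min gave dose-response curves.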
A number is an active result; . = inactive. The full list was thinned out, with hits kept by preference.

SMILES	KDM5B inh
Cc1nn2c(c1-c1cccnc1N1CCOCC1)N(C(=O)Cc1cccc(Cl)c1)CCC2	.
O=c1oc2cc(O)ccc2cc1-c1nnc(Nc2ccc(Cl)cc2Cl)s1	.
O=C(NCc1cccc(Cl)c1)c1oc(=O)c2ccccc2c1-c1ccccc1	.
Cc1ccc(N2CCN(C(=O)C3CCCN(c4cnn(Cc5ccccc5)c(=O)c4)C3)CC2)cc1 (centres undefined)	.
CCCC/C(=N\NC(C)=O)c1ccccc1	.
O=C(NCc1ccc2c(c1)OCO2)c1nc(-c2cccnc2)c2cnccn12	28µM
COC(=O)c1ccc2c(c1)CCN2	.
COc1ccc(C2Cn3nnc(-c4noc(-c5ccc(C)c(F)c5)n4)c3CO2)cc1 (centres undefined)	.
Cc1cccc(OCc2nc3c(C)cccc3[nH]2)c1	.
CN1Cc2cccn2CC1CNC(=O)Cc1cccc(F)c1 (centres undefined)	28µM
CC(C)c1noc(-c2cn(C3CCN(C(=O)c4cccc(F)c4)C3)nn2)n1 (centres undefined)	.
O=S(=O)(c1cccnc1)N1CCCCC1CCN1CCOCC1 (centres undefined)	.
Cc1ccc(NC(=O)c2cc(Cl)ccc2F)cc1	.
O=C(c1ccccc1)N1CCCN(Cc2ccc3c(c2)OCO3)c2ccccc21	.
Cc1nccn1-c1ccc(NC(=O)C2CCCN(c3ncccc3C#N)C2)cc1 (centres undefined)	28.2µM
N#Cc1cccc(NC(=O)NCc2ccccn2)c1	.
C[S+](=O)([O-])N1CC2(Cc3ccccc31)CN(C(=O)c1ccccc1)C2	.
O=C(O)CCSCc1c[nH]c2ccccc12	.
S=C(Nc1ccc(Br)cc1)N(Cc1ccccc1)Cc1ccccc1	.
Cc1cc(C)c2oc(=O)cc(CN(C)CCO)c2c1	.
CC(C)NC(=O)CSc1nccc(-c2cccs2)n1	.
O=C(NCCc1ccc(F)cc1)c1cc(-c2cccnc2)nc2ccccc12	.
CCO[C@H]1C[C@@H](O)C12CCN(C(=O)c1cc3nc(C)cc(C)n3n1)CC2	28µM
Cc1[nH]c2ccccc2c1C(=O)C(C#N)C(=O)C1CC1 (centres undefined)	.
CCc1ccc2oc(-c3cccc(NC(=O)c4ccc([N+](=O)[O-])o4)c3)nc2c1	.
SMILES	KDM5B inh
COc1ccc(-c2cc(N3CCCC(NC(=O)c4cccc(C)c4)C3)n[nH]2)cc1 (centres undefined)	.
Cc1ccc(C(=O)C(Sc2ncc(C(F)(F)F)cc2Cl)c2ccc(C)cc2)cc1 (centres undefined)	.
O=C(O)C1=NOC2CN(Cc3c(F)cccc3Cl)CC12 (centres undefined)	.
C1CNC(c2nc(CCOCC3CCOCC3)no2)C1 (centres undefined)	.
O=S(=O)(Cc1coc(-c2ccccc2)n1)CC1CCCO1 (centres undefined)	.
CCOC(=O)c1cnc2c(Cl)c(Cl)ccc2c1NCC(C)O (centres undefined)	.
CCOc1ccc(-n2c(SCC(=O)Nc3ccc(CC)cc3)nc3[nH]ncc3c2=O)cc1	.
CN(C)C(=O)C1CCc2nnc(CNC(=O)c3ccc(Cl)cc3Cl)n21 (centres undefined)	.
Cc1ncc(C(=O)N[C@H]2CC[C@H]2NC2CCCC2)c(-c2ccccc2)n1	.
CCOc1ccc(C(C)=O)cc1CN(C)Cc1ccc(C)cc1	.
COc1ccc(NC(=O)CCc2ccnc(N3CCCC3)c2)c(C)c1	25µM
O=C(Cn1nc(-c2cccs2)c2ccccc2c1=O)NCC(F)(F)F	.
C=CCS(=O)(=O)O	.
Cc1cccc2c(C(=O)N(C)C(C)Cc3ccccn3)cc(-c3cnc(N)nc3)nc12 (centres undefined)	32µM
O=C(Nc1ccc(Cl)cc1)c1nc2c(o1)CCN(CC1CC1)CC2	.
COCC(C)NC(=O)c1cc(-c2ccccc2Cl)nc2ccccc12 (centres undefined)	.
CC1(CNc2ccccc2)COc2ccc(C(=O)NCCOc3ccccc3)cc2N1 (centres undefined)	28µM
CN(Cc1ccccc1C(F)(F)F)C(=O)c1cccc(Cl)c1	.
CCCCNC(=O)CN1CCN(c2nc(C(F)(F)F)nc3ccccc23)CC1	.
COc1ccc(NS(=O)(=O)c2ccc3c(c2)NC(=O)CS3)cc1	.
Cc1ccc(NC(=S)NNC(=O)C(c2ccccc2)c2ccccc2)c(C)c1	.
COc1ccc(C(=O)Nc2ccc(-c3noc([C@@H]4CCCN4Cc4ccc(F)c(F)c4)n3)cn2)cc1	28µM
Cc1[nH]cnc1CN1CCc2nc(C(=O)NCCOc3ccccc3)oc2CC1	.
COc1ccc(C(=O)N2CCC[C@H]2c2nc(-c3ccc(OC)cc3)no2)cc1	.
COc1ccc(-c2cc(N3CCCC(NC(=O)c4ccccc4F)C3)n[nH]2)cc1 (centres undefined)	.

Screening data (PubChem BioAssay)
